# According to PubChem BioAssay (NCI):
# The panel holds about 83,000 compounds, 20% with a hit somewhere; the sample as a whole holds those more often.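 Activity criterion: percent growth below 10, measured after cells in 96-well plates were exposed to a single compound concentration for 48 hours.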 A number with no mark means an inactive call. Activity calls are given as the source filed them.
# Tests used:
# Experiment in all cases: NCI-60 one-dose screen, 48 h (100 = growth as untreated, 0 = no growth, -100 = all killed)
# Conditions in all cases: 10 µM unless noted
# [1] = tested on: NCI-H23 lung
# [2] = tested on: NCI-H226 lung
# [3] = tested on: NCI-H322M lung
# [4] = tested on: HOP-62 NSCLC
# [5] = tested on: NCI-H460 lung
# [6] = tested on: HOP-92 NSCLC
# [7] = tested on: NCI-H522 lung
# [8] = tested on: A549/ATCC NSCLC
# [9] = tested on: 786-0 renal
# [10] = tested on: DU-145 prostate
# [11] = tested on: K-562 leukemia
# [12] = tested on: MALME-3M melanoma
# [13] = tested on: MDA-MB-231 breast
# [14] = tested on: RXF 393 renal
# [15] = tested on: SF-268 CNS
# [16] = tested on: SF-295 CNS
# [17] = tested on: SF-539 CNS
# [18] = tested on: UACC-257 melanoma
# [19] = tested on: M14 melanoma
SMILES,growth [1],growth [2],growth [3],growth [4],growth [5],growth [6],growth [7],growth [8],growth [9],growth [10],growth [11],growth [12],growth [13],growth [14],growth [15],growth [16],growth [17],growth [18],growth [19]
Cc1ccc(Nc2ccc(Nc3ccc(C)cc3S(=O)(=O)O)c3c2C(=O)c2ccccc2C3=O)c(S(=O)(=O)O)c1,97.2%,96.9%,90%,107%,102%,99%,93.3%,112%,111%,102%,100%,101%,95.6%,107%,103%,101%,102%,112%,88%
COc1ccc(C(=O)/C=C/C23c4ccccc4C(c4ccccc42)C2C(=O)NC(=O)C23)cc1 (centres undefined),88.1%,99.7%,92.4%,96.4%,96.2%,103%,87%,90.7%,103%,97.4%,86.3%,98%,94.9%,95.9%,90.5%,106%,89.9%,89.4%,105%
CCC(C)NCc1ccccc1 (centres undefined),97.1%,92.2%,98.1%,97.6%,102%,93.8%,66.7%,95.4%,98.6%,106%,98.1%,105%,96.4%,99.3%,98.9%,98.9%,102%,103%,96.9%
N#C/C(=C\c1ccc2c(c1)OCO2)n1nnc2ccccc21,10.9%,8.93% (active),9.39% (active),28.7%,0.341% (active),-2.71% (active),14%,17.1%,6.58% (active),-38% (active),14.2%,25.8%,-31.9% (active),-44.8% (active),22.9%,-5.56% (active),-61.4% (active),64.4%,2.76% (active)
N[C@@H]1CCC[C@H]1NCCCCN1C(=O)c2cccc3cccc(c23)C1=O,80.4%,91.9%,64.4%,81.9%,59.8%,48%,65.8%,67.4%,58%,59.8%,60.4%,116%,58.2%,72.8%,52.6%,84.4%,7.65% (active),100%,64%
C#CC[C@H](N)C(=O)O,103% [20 µM],106% [20 µM],97.8% [20 µM],94.4% [20 µM],104% [20 µM],87.3% [20 µM],89.2% [20 µM],99% [20 µM],98.1% [20 µM],104% [20 µM],96.8% [20 µM],97% [20 µM],99.1% [20 µM],114% [20 µM],99.8% [20 µM],102% [20 µM],96% [20 µM],101% [20 µM],100% [20 µM]
Cc1[nH]c(-c2nc3ccccc3[nH]2)c(C)c1C(=O)N1CCOCC1,88.5%,91.4%,94.6%,105%,101%,91.1%,91%,101%,102%,107%,106%,95.7%,83.7%,93.6%,99.5%,96%,96.2%,94.1%,95%
C[C@@H]1C(=O)N(C[C@H](Cc2ccccc2)N(Cc2ccccc2)Cc2ccccc2)[C@]1(Cc1ccccc1)C(=O)OC(C)(C)C,42%,47.8%,87.9%,81.6%,54%,46.3%,50.9%,60%,72.6%,77.6%,51.6%,88%,61.9%,68.5%,69.8%,40.3%,91%,45.1%,75.4%
N#Cc1c(NC(=O)c2cccc(C(F)(F)F)c2)sc2c1CCC(=O)C2,0.847% (active),13.6%,66.1%,4.66% (active),3.47% (active),-28.5% (active),-15.2% (active),14.6%,13.1%,24%,6.88% (active),-64.9% (active),-54.3% (active),-23.5% (active),1.68% (active),-6.4% (active),-57.8% (active),-3.73% (active),-68.2% (active)
O=C(Nc1ccccc1Cl)OCCN1CCOCC1,99.7%,99%,98.7%,106%,109%,85.6%,64.5%,98.5%,88.7%,109%,90.6%,114%,111%,114%,107%,103%,105%,105%,90.7%
CCn1c(Sc2nnc(NC(=O)CCN3CCCC3)s2)nc2c1c(=O)n(C)c(=O)n2C,106%,103%,105%,103%,112%,107%,86.8%,99.3%,106%,104%,102%,107%,103%,110%,102%,107%,98.4%,102%,107%
CN(C)CCOC(=O)Nc1ccc(Cl)cc1,102%,88.8%,92.2%,88.4%,106%,85.5%,64.9%,94.7%,94.2%,110%,90.5%,114%,93.8%,118%,105%,103%,102%,101%,90.5%
C=C(C)[C@@H]1CC[C@]2(CNCCO)CC[C@]3(C)[C@H](CC[C@@H]4[C@@]5(C)CCC(N)[C@@](C)(CO)[C@@H]5CC[C@]43C)[C@@H]12 (some centres undefined),46.8%,94.1%,47.5%,-53.7% (active),-56.4% (active),38.8%,-77.2% (active),-33.5% (active),-58.1% (active),10.3%,-63.2% (active),-84.2% (active),-68.4% (active),30.2%,10.1%,-19.6% (active),-80.5% (active),-87.1% (active),-77% (active)
COc1cc2c(cc1OC)-c1ccc3cc4c(cc3c1N(CCCN1CCCCC1)C2)OCO4,70.4%,75.8%,63.6%,56%,29.1%,23.2%,41.6%,49.5%,40.1%,51.1%,16.9%,76.7%,34.4%,43.8%,44.8%,56.9%,61.7%,64.3%,54%
CC(=[N-])N1CCC[C@@H](Nc2c3ccccc3nc3ccccc23)C1.[Cl][Pt].[NH-]CCC[NH-],-2.65% (active),-4.62% (active),44.9%,51.9%,0.597% (active),28.7%,-18.5% (active),7.75% (active),53.5%,5.94% (active),19.2%,20.7%,46.9%,-24.3% (active),62.3%,56.8%,36.9%,66.9%,65.3%
CCNCCNc1cc(-c2cccc(C(F)(F)F)c2)c(C#N)c2nc3ccccc3n12,-57.6% (active),-67.2% (active),-63.1% (active),-75.1% (active),-70.4% (active),-58.1% (active),-71.3% (active),-91.9% (active),-88% (active),-74.9% (active),-65.8% (active),-77.3% (active),-66.2% (active),-85.6% (active),-73.8% (active),-82.3% (active),-88.7% (active),-84.4% (active),-89.3% (active)
